Assay outcomes (PubChem)
Hits are enriched below; roughly 2.4% of the tested compounds scored in any of these assays.
D2 PAM-1 – positive allosteric modulators of human D2 dopamine receptor; P14416; DiscoveRx D2 beta-arrestin cells, luminescence, 90 min; 100% = 57 uM dopamine signal; potentiation, % (test concentration not listed); hit rate 0.23% among 360,000; AID 624464; in the data active = potentiation above about 50%; inconclusive = mostly about 30% to 49%
Target sequence (P14416 whole entry, looked up): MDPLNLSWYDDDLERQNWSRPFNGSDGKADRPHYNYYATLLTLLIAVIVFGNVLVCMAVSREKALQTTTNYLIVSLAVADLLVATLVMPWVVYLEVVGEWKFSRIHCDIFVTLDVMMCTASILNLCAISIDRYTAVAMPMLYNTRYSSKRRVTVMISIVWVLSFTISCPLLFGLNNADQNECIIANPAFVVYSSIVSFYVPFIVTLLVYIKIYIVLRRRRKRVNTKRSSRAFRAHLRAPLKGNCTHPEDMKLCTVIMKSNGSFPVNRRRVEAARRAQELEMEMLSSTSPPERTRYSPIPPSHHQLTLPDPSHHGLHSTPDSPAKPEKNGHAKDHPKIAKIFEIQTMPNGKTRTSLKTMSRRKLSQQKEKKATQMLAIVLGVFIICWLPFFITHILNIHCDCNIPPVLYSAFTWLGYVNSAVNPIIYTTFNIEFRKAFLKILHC
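PathHunter beta-arrestin assay in DiscoveRx D2 cells. Compounds were added with an EC20 of dopamine (50 nM final) for 90 min at 37 deg C. Luminescence was read 1 h after detection reagent, with 57 uM dopamine as the EC100 control.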
D2 ag-1 – agonists of human D2 dopamine receptor; HEK293 T-REx D2 cells, calcium flux agonist mode; hit rate 0.53% among 340,000; activation, % at 2 µM; P14416; AID 485358;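 active = activation over 3 SD above normal in the single-dose calcium agonist read, cut at about 30% in these data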
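Agonism is scored from calcium flux in a force-coupled, inducible HEK293 cell line expressing D2, read kinetically for 180 s after compound addition against dopamine controls.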
D2 antagonist – antagonizes the human D2 dopamine receptor; AID 485344; inhibition, % at 10 µM; hit rate 2% among 340,000; HEK293 TREx D2 cells, calcium flux, dopamine EC80; in the data active = inhibition above about 30%; inactive = below that, where a call was filed
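Tetracycline-induced HEK293 T-REx cells expressing D2 force-coupled to calcium signalling were dye-loaded, exposed to compound for 180 s, then challenged with an EC80 of dopamine; calcium flux was followed kinetically for a further 180 s.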
D2 ag-2 – human D2 receptor agonism in beta-arrestin assay; P14416; DiscoveRx PathHunter D2 beta-arrestin, luminescence, 90 min; 100% = 57 uM dopamine signal; activation, % (concentration not given with the values); hit rate 0.084% among 360,000; in the data active = activation above about 40%; inconclusive = between about 15% and that limit
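Agonist mode: compounds alone added to overnight-plated D2 PathHunter cells for 90 min at 37 C, with 57 uM final dopamine (EC100) defining full response. Beta-arrestin recruitment detected by chemiluminescent reagent, read after 1 h at ambient temperature.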
D2 PAM-2 – positively modulates the human D2 dopamine receptor allosterically | HEK293 T-REx D2, calcium flux, EC20 dopamine potentiation | hit rate 0.34% among 340,000 | potentiation, % at 10 µM | P14416 | AID 485347;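 active = potentiation over 3 SD above the plate norm, cut at about 30% in these data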
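Potentiation of an EC20 dopamine calcium response is measured in a force-coupled, tetracycline-inducible Hek293 Trex D2 line. Compound-only kinetic reads over 180 s flag agonists before dopamine addition.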
Large screens that a line does not name were inactive.

Cc1cc2nc(-c3cccc(NC(=O)CSc4ccc(Cl)cc4)c3)oc2cc1C	none (no result: D2 PAM-1, D2 antagonist, D2 ag-2)
C=C(C)CSc1nc2sc3c(c2c(=O)n1CCCC)CCCC3	none (no result: D2 PAM-1, D2 ag-1, D2 antagonist, D2 ag-2)
Cc1nc(N2CCCC2)ncc1C(=O)N1CCN(c2ccc(Cl)cc2)CC1	none (no result: D2 PAM-1, D2 antagonist, D2 ag-2)
Cc1[nH]c2ccc(F)cc2c1CCN(Cc1cccnc1)C(=S)Nc1ccccc1	none
COCCCNC(=O)c1c[nH]c2ccc(S(=O)(=O)N3CCc4ccccc43)cc2c1=O	D2 PAM-2 38
COc1cc(NC(=O)CN2c3ccccc3S(=O)(=O)c3ccccc32)cc(OC)c1	none (no result: D2 PAM-1, D2 antagonist, D2 ag-2)
Cn1c(=O)c2[nH]c(N3CCCCC3)nc2n(C)c1=O	none
O=C(c1cccc(Br)c1)N1CCN(c2ccc(N3CCOCC3)nn2)CC1	D2 antagonist 33
C=CCNc1nc(Cl)nc(Nc2ccc(OC)cc2OC)n1	none
COc1cccc(CC(=O)OC(C)C(=O)NCc2ccc3c(c2)OCO3)c1 (centres undefined)	D2 antagonist 55
Cc1cc(C)cc(NC(=S)NC2CC3CCC(C2)N3Cc2ccco2)c1 (centres undefined)	D2 antagonist 46
Cc1ccc(CNc2ccc3c(c2)ncn3C(C)C)cc1	D2 ag-1 37
Cn1nc(C(F)(F)F)c(C#N)c1N1CCN(c2cccc(C(F)(F)F)c2)CC1	D2 antagonist 43
O=C(NC1CCCCC1)c1cc(-c2ccc(F)cc2)on1	D2 PAM-2 39
CCOC(=O)c1[nH]c2ccccc2c1NC(=O)c1cc(OC)cc(OC)c1	none (no result: D2 PAM-1, D2 antagonist, D2 ag-2)
Cc1ccc(S(=O)(=O)N(C)C)cc1NC(=O)Nc1ccccc1F	D2 antagonist 64
Cc1oc2ccc(O)c(CN3CCN(Cc4ccccc4)CC3)c2c1C(=O)Nc1cccc(Cl)c1C	none (no result: D2 PAM-1, D2 antagonist, D2 ag-2)
CC(C)CCn1c(-c2nonc2N)nc2ccccc21	D2 PAM-2 33
c1ccc(CNc2nc3ccccc3c3nc(-c4ccccc4)nn23)cc1	none (no result: D2 PAM-1, D2 antagonist, D2 ag-2)
Cc1ccc(NC(=O)Cn2cc(C(=O)c3ccco3)c3ccccc32)cc1	none (no result: D2 PAM-1, D2 antagonist, D2 ag-2)
COc1ccc(N2CCN(C(=O)CSc3nnc4n3C(C)(C)Cc3ccccc3-4)CC2)cc1	none
N#CC(C#N)=c1ccc2c(c1)N1C3=C(CCCC3)CC3CCCCC31N=2 (centres undefined)	D2 PAM-1 70.5
CN(C)CCCN1C(=O)c2cccc3c([N+](=O)[O-])ccc(c23)C1=O	D2 PAM-1 63, D2 ag-2 inconclusive
O=C(Nc1c(C(=O)N2CCCCC2)cnn1-c1ccccc1)c1ccccc1F	none
O=C1NC(=S)SC1=Cc1cccs1	none (no result: D2 ag-1, D2 antagonist, D2 PAM-2)
CCCCN(c1ccccc1)S(=O)(=O)c1cc2c3c(c1)C(C)C(=O)N3CCC2 (centres undefined)	none (no result: D2 PAM-1, D2 antagonist, D2 ag-2)
Cc1ccc(NC(=O)Cn2nnc(C(=O)NCc3ccco3)c2N)cc1	none
COc1cccc(N2CCN(Cc3cc(=O)oc4cc(C)ccc34)CC2)c1	none (no result: D2 PAM-1, D2 antagonist, D2 ag-2)
CCOC(=O)CC1C(=O)NCCN1c1nc2c(C)cccn2c(=O)c1/C=C1\SC(=S)N(CC(C)C)C1=O (centres undefined)	D2 ag-1 32.6 (no result: D2 PAM-1, D2 ag-2)
COc1ccc(S(=O)(=O)c2c(Nc3ccc(F)cc3)sc(C(=O)c3ccc4c(c3)OCO4)c2N)cc1	none (no result: D2 PAM-1, D2 antagonist, D2 ag-2, D2 PAM-2)
O=C(CSc1nnc(-c2ccccc2)n1CC1CCCO1)N1CCCC1 (centres undefined)	D2 PAM-2 32
Cn1c(C(=O)NCCCN2CCc3ccccc3C2)cc2c(=O)n(C)c3ccccc3c21	D2 antagonist 81
COc1cccc(/C=N/NC(=O)c2cc3c(OC)ccc(OC)c3[nH]2)c1O	D2 PAM-1 52
CCOC(=O)c1nc(Nc2ccccc2CC)c2ccccc2n1	D2 antagonist 33
CCCCOc1ccc(OC(=O)c2sc3ncn(Cc4cccc(F)c4)c(=O)c3c2C)cc1	none (no result: D2 PAM-1, D2 antagonist, D2 ag-2, D2 PAM-2)
Cc1cccc(N2CCN(C(=O)COc3ccc4c(C)cc(=O)oc4c3C)CC2)c1C	D2 PAM-2 39.2
CC(C)/C=C1\CC/C(=C\c2ccc(N(C)C)cc2)C1=O	D2 ag-1 92
Cn1cc(Cl)c(C(=O)NNC(=S)NCc2ccco2)n1	none
Cn1c(=O)n(CCCOc2ccc(Br)cc2)c2ccccc21	D2 antagonist 32
CCOc1ccc2oc(=O)cc(CN3CCN(c4cc(C)ccc4C)CC3)c2c1	none (no result: D2 PAM-1, D2 antagonist, D2 ag-2, D2 PAM-2)
COc1ccc(NC(=O)Cn2c(=O)n(Cc3ccco3)c(=O)c3cc(OC)c(OC)cc32)cc1	none (no result: D2 PAM-1, D2 antagonist, D2 ag-2)
COc1ccc(Br)cc1/C=C/C(=O)Nc1ccc(C)cc1	D2 antagonist 74
Cc1ccc(-c2nnn3c2nc(NCc2ccc4c(c2)OCO4)c2ccccc23)cc1	none (no result: D2 PAM-1, D2 antagonist, D2 ag-2, D2 PAM-2)
COC(=O)c1ccc(C2C(Oc3ccccc3)C(=O)N2CCc2ccc(F)cc2)cc1 (centres undefined)	D2 antagonist 36
O=C(Cn1ccc(C(F)(F)F)n1)N=Nc1c(O)[nH]c2ccc(Br)cc12	D2 PAM-2 42
Cn1c(CN2CCCC2)nc2cc(NC(=O)COc3ccccc3)ccc21	D2 antagonist 47.5
CCOC(=O)c1ccc(NC2=CC(=O)C(=O)c3ccccc32)cc1	D2 PAM-1 112
CCCn1c2ccccc2c2cnn(CC(=O)NCCCN(Cc3ccccc3)C(C)C)c(=O)c21	none (no result: D2 PAM-1, D2 antagonist, D2 ag-2)
COc1cc(Cl)c(C)cc1NC(=O)CC1SC(N2CCOCC2)=NC1=O (centres undefined)	D2 antagonist 99
Cc1nn(-c2ccccc2)c(Cl)c1/C=N/NC(N)=O	none
CCOC(=O)c1c(C)[nH]c(C)c1S(=O)(=O)NCC1CCN(Cc2ccc(C)cc2)CC1	D2 antagonist 87
CCC(=O)N1CCCc2cc(S(=O)(=O)N3CCC(C(=O)Nc4ccc(C#N)cc4)CC3)ccc21	none (no result: D2 PAM-1, D2 antagonist, D2 ag-2)
CCc1cccc(C)c1NC(=O)C1CCN(S(=O)(=O)c2c(C)noc2/C=C/c2c(C)cc(C)cc2C)CC1	none (no result: D2 PAM-1, D2 antagonist, D2 ag-2)
CCOC(=O)CC1=C(C#N)C(c2cccnc2)C(C(=O)OCC)=C(N)O1 (centres undefined)	D2 antagonist 38
O=C(COC(=O)/C=C/c1ccco1)NCc1ccc(Cl)cc1Cl	none (no result: D2 ag-1, D2 antagonist, D2 PAM-2)
Cc1ccc(CC(=O)Nc2ncc([N+](=O)[O-])s2)cc1	D2 PAM-1 67
